Several values for one entry are separate records, joined by “and”; a condition that tells them apart may be missing. Identical values can stand only once. Results filed as inconclusive are left out. Activity calls are given as the source filed them. Unless noted, calls follow the shape of the dose curve; as a rule, active = well fitted curve in the direction sought with a large enough effect; inconclusive = small, poorly fitted or top-dose-only effect, or another doubt; inactive = no such curve, though single readings can be large; an effect the other way counts as inactive or inconclusive.

The nature of experiment [1]: Cell Viability - BJ (AID 421; calls by dose curve;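 also: potency is read from the fitted curve at half-maximal effect; cells exposed to compound for 40 hours at 37 °C before readout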). The note with it: BJ fibroblast viability, qHTS. An outline of the steps: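 Normal human BJ foreskin fibroblasts, 1500/well in complete medium, treated 40 hr at 37 °C. Cellular ATP by CellTiter-Glo luminescence; normalized to DMSO and 100 uM tamoxifen, AC50 from Hill fit.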
Experiment [2] can be described thus: Cell Viability - HepG2 (AID 433; calls by dose curve;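 also: potency is read from the fitted curve at half-maximal effect; cells exposed to compound for 40 hours; potency for ATP loss meaning cytotoxicity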). The note with it: qHTS. An outline of the steps:
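Cytotoxicity read as ATP loss (CellTiter-Glo luminescence) after 40 hr compound exposure of HepG2, 1500 cells/well, 37 °C. AC50 by Hill equation; 0% set by DMSO, 100% inhibition by 100 uM tamoxifen.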

Experiment [3] can be described thus: Cell Viability - Mesenchymal (AID 546).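 Also: cells exposed to compound for 40 hours before reading.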 The note with it: mesenchymal cells viability, qHTS; activity change, negative = cytotoxicity: at 91.7 µM (top of the series). An outline of the steps: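 Normal human renal glomerulus-derived kidney mesenchymal cells, 1000 per well in complete medium, were treated with compounds for 40 hr at 37 °C. Viability was read as intracellular ATP by CellTiter-Glo luminescence; AC50 values came from Hill-equation fits of qHTS concentration-response data.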

Experiment [4] can be described thus: Cellular Toxicity (caspase-3) Jurkat (AID 655).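 Also: cells exposed to compound for 16 h at 37 °C before reading.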 Also: potency is read from the fitted curve at half-maximal effect. To be noted: Jurkat caspase-3 activation, luminescence; caspase-3 activation: at 92.2 µM (top of the series), DMSO = 0%, tamoxifen = 100%. An outline of the steps: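 Luminescent Caspase-Glo 3/7 read-out (20 min, room temperature) after 16 h compound treatment at 37 C of 5000 Jurkat cells per well. AC50 derived by Hill-equation fitting, scaled between DMSO basal and 100 uM tamoxifen stimulation.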

The nature of experiment [5]: Cell Viability - LYMP2-003 (AID 965).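 Also: cells exposed to compounds for 24 h before reading; nearly all actives have a fitted effect of over 50% in size.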 Also: potency is read from the fitted curve at half-maximal effect.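 As to activity change, negative = cytotoxicity: 0% = DMSO only and full effect = 92 µM tetraoctylammonium bromide.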 To be noted: LYMP2-003 lymphoblastoid cell viability; series mostly up to 92.2 µM. The method, boiled down:
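CellTiter-Glo luminescence quantified ATP loss after 24 h compound treatment of LYMP2-003 lymphoblastoid cells at 37 C. Titration series were fitted with the standard Hill equation to give AC50.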

Experiment [6] in a line: Cell Viability - LYMP2-011 (AID 969).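 Also: cells exposed to compound for 24 hours; 0% = DMSO only and full inhibition = 92 µM tetraoctylammonium bromide; nearly all actives have a fitted effect of over 60% in size.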 The note with it: LYMP2-011 lymphoblastoid cells viability; series mostly up to 92.2 µM. An outline of the steps: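 2500 cells/well, 5 hr 37 C; compound added, 24 hr 37 C; CellTiter-Glo 30 min RT; luminescence. qHTS concentration-response, Hill-equation AC50. Tetraoctylammonium bromide positive control.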
Experiment [7] can be described thus: Cell Viability - LYMP2-021 (AID 974).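 Also: compound exposure lasts 24 hours at 37 °C; % is scaled to controls: 0 for no effect and ±100 for the full control effect; nearly all actives have a fitted effect of over 55% in size.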 The note with it: LYMP2-021 lymphoblastoid cells viability; series mostly up to 92.2 µM. An outline of the steps: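 Plate 2500 lymphoblastoid cells per well and incubate 5 hr at 37 C. Add compounds over a concentration range and incubate 24 hr at 37 C. Add CellTiter-Glo, wait 30 min at room temperature, read luminescence.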

A short description of experiment [8]: Cell Viability - LYMP2-023 (AID 975).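 Also: cellular ATP measured by luciferase luminescence as viability proxy; cells exposed to compound for 24 hours at 37 °C; plate controls were DMSO only for no effect and 92 µM tetraoctylammonium bromide control for full effect; nearly all actives have a fitted effect of over 55% in size.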 To be noted: LYMP2-023 lymphoblastoid cell viability; series mostly up to 92.2 µM. An outline of the steps:
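2500 cells/well, 5 hr 37 C; cpd 24 hr 37 C; CellTiter-Glo, 30 min RT; luminescence. qHTS conc-response, Hill fit -> AC50. Pos ctrl tetraoctylammonium bromide.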

The nature of experiment [9]: Cell Viability - LYMP2-025 (AID 976).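 Also: plate controls were DMSO only for no effect and tetraoctylammonium bromide control for full effect.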 The note with it: LYMP2-025 lymphoblastoid cell viability; series mostly up to 92.2 µM. The method, boiled down:
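Seed 2500 LYMP2-025 cells/well; 5 hr at 37 C; add compound; 24 hr at 37 C; add CellTiter-Glo; 30 min RT; read luminescence. AC50 from Hill-modelled concentration-response.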

Experiment [10] in a line: Cell Viability - LYMP2-002 (AID 977).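 Also: plate controls were DMSO only for no effect and 92 µM tetraoctylammonium bromide for full effect.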 To be noted: LYMP2-002 lymphoblastoid cell viability, qHTS; series mostly up to 92.2 µM. The method, boiled down: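 Luminescent ATP readout (CellTiter-Glo, 30 min room temperature) after 24 h compound exposure at 37 C of a human lymphoblastoid line, 2500 cells/well. AC50 values derived by standard Hill fitting of qHTS concentration-response data.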

The nature of experiment [11]: Cell Viability - LYMP2-008 (AID 980). Also: % is scaled to controls: 0 for no effect and ±100 for the full control effect; nearly all actives have a fitted effect of over 60% in size. To be noted: LYMP2-008 lymphoblastoid cell viability, qHTS; series mostly up to 92.2 µM. An outline of the steps:
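qHTS, human lymphoblastoid line, 2500 cells/well; 5 hr preincubation, 24 hr compound, 37 C. CellTiter-Glo ATP luminescence. AC50 via Hill equation. Tetraoctylammonium bromide positive control.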

A short description of experiment [12]: Cell Viability - LYMP2-014 (AID 983). Also: nearly all actives have a fitted effect of over 50% in size. Also: potency is read from the fitted curve at half-maximal effect.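 As to activity change, negative = cytotoxicity: plate controls were DMSO only for no effect and 92 µM tetraoctylammonium bromide for full effect.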 To be noted: LYMP2-014 lymphoblastoid cells, viability qHTS; series mostly up to 92.2 µM. The method, boiled down:
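Luminescent ATP signal (CellTiter-Glo, 30 min at room temperature) serves as the viability read-out after 24 hr compound exposure at 37 C. Cells were seeded at 2500 per well and settled 5 hr beforehand.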

A short description of experiment [13]: Cell Viability - LYMP2-016 (AID 984).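 Also: cells exposed to compound for 24 hours at 37 °C; % is scaled to controls: 0 for no effect and ±100 for the full control effect; nearly all actives have a fitted effect of over 55% in size.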 The note with it: LYMP2-016 lymphoblastoid cell viability, qHTS; series mostly up to 92.2 µM. An outline of the steps: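 Cytotoxicity was scored by luminescent ATP content (CellTiter-Glo) after 24 h compound exposure at 37 C of a human lymphoblastoid line at 2500 cells/well. Concentration-response data were fitted to the Hill equation for AC50.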

Experiment [14] can be described thus: Cell Viability - LYMP2-018 (AID 985). Also: nearly all actives have a fitted effect of over 50% in size. Also: potency is read from the fitted curve at half-maximal effect.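 As to activity change, negative = cytotoxicity: plate controls were DMSO only for no effect and tetraoctylammonium bromide at 92 µM for full effect.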 The note with it: LYMP2-018 lymphoblastoid cells, viability (qHTS); series mostly up to 92.2 µM. An outline of the steps:
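Luminescent ATP signal (CellTiter-Glo, read after 30 min at room temperature) reports viable cells after 24 hr compound treatment at 37 C. Concentration-response data were fitted to the standard Hill equation for AC50.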

Experiment [15] in a line: Cell Viability - LYMP2-024 (AID 988). Also: nearly all actives have a fitted effect of over 60% in size. Also: potency is read from the fitted curve at half-maximal effect.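 As to activity change, negative = cytotoxicity: plate controls were DMSO only for no effect and 92 µM tetraoctylammonium bromide for full effect.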 To be noted: LYMP2-024 lymphoblastoid cell viability; series mostly up to 92.2 µM. An outline of the steps: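 Steps: seed 2500 cells/well, 5 hr 37 C; add compound, 24 hr 37 C; add CellTiter-Glo, 30 min room temperature; read luminescence. AC50 derived by Hill modelling of concentration-dependent ATP loss.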
Experiment [16] can be described thus: Cell Viability - LYMP2-026 (AID 989). Also: % is scaled to controls: 0 for no effect and ±100 for the full control effect; nearly all actives have a fitted effect of over 50% in size. To be noted: LYMP2-026 lymphoblastoid cell viability, qHTS; series mostly up to 92.2 µM. The method, boiled down:
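Luminescent ATP signal (CellTiter-Glo, 30 min room temperature) measures viable lymphoblastoid cells after 24 hr compound treatment at 37 C. Decreased ATP reflects acute toxicity; AC50 values come from Hill-equation modeling.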

Experiment [17] in a line: qHTS assay for small molecule antagonists of retinoid X receptor alpha signaling (AID 588546; active = well fitted inhibition curve with a large enough effect in the signal ratio, with a control signal flat, not every such curve was filed as active; the % refers to the signal ratio; also: potency is read from the fitted curve at half-maximal effect;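 as to max response: cells stimulated with 9-cis-retinoic acid as agonist; % is scaled to controls: 0 for no effect and ±100 for the full control effect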). To be noted: HEK293T RXRa-UAS-bla, beta-lactamase ratio, antagonist mode; measured here: W530 green channel, cytotoxicity proxy. The method, boiled down: (§1)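 Beta-lactamase reporter inhibition, read as CCF4 fluorescence ratio (ex 405, em 460/530 nm) after 2 h at RT. HEK293T UAS-bla cells, 2500/well, were stimulated with 9-cis-RA at 500 or 100 nM final alongside test compound for 18 h at 37 C.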

Experiment [18] concerns the target Retinoic acid receptor RXR-alpha (Homo sapiens) (UniProt P19793). The experiment is described as above. To be noted: HEK293T RXRa-UAS-bla, beta-lactamase ratio, antagonist mode. An outline of the steps:
as §1

Experiment [19] in a line: qHTS assay for environmental chemicals that activate the Aryl hydrocarbon Receptor (AhR) signaling pathway (AID 651777). Also: % of control where 0% means no effect; nearly all actives have a fitted effect of over 15% in size. To be noted: 1A2-DRE human hepatoma cells, luciferase, 24 h; activation: stronger effect = higher value. The method, boiled down:
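Stable CYP1A2 promoter/DRE-luciferase human hepatoma line treated 24 hr; One-Glo luminescence, 30 min RT.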

Experiment [20] can be described thus: Cell Viability - LYMP2-022 (AID 987). Also: nearly all actives have a fitted effect of over 55% in size. Also: potency is read from the fitted curve at half-maximal effect. The note with it: LYMP2-022 lymphoblastoid cell viability; series mostly up to 92.2 µM. The method, boiled down: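 qHTS: human lymphoblastoid cells 2500/well; 5 hr 37 C; cpd added; 24 hr 37 C; CellTiter-Glo, 30 min RT; luminescence. AC50 via Hill fit; tetraoctylammonium bromide positive ctrl.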

Retinoic acid receptor RXR-alpha (Homo sapiens), sequence (P19793 whole entry, looked up): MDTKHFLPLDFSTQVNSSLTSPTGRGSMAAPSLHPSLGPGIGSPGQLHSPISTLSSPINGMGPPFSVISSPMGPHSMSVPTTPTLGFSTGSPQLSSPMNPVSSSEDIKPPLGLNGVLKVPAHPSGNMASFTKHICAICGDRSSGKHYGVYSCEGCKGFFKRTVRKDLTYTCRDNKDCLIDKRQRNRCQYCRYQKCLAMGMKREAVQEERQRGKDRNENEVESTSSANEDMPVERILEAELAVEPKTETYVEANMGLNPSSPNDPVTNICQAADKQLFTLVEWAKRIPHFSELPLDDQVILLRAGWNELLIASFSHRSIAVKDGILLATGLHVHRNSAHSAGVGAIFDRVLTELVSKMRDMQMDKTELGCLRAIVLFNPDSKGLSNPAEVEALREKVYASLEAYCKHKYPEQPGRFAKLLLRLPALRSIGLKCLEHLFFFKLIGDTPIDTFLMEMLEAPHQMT

In the case of `C=C(C#N)C(=O)OCC`, the Potency in [1] and in experiment [2] was > 92 µM (inactive) each time. For the same compound, the Potency result in experiment [3], in experiment [4], in experiment [5], in experiment [6], in experiment [7] and in experiment [8] was “inactive” in each case. For the same compound, the Potency entry in experiment [9], in [10], in [11], in [12], in [13] and in [14] was “inactive” throughout. Also, the Potency entry in experiment [15] and in [16] was “inactive” each time. In addition, the max response in [17] was -6.72%; in [18] it was 9.58% (inactive). Also, the activation in experiment [19] was -0.801% (inactive).
For `O=C=Nc1ccc(Cl)c(Cl)c1`, the Potency entry in experiment [5] and in [16] was “inactive” in each case. For the same compound, in [17], the max response turned out to be 26.4%. Besides, in experiment [18], the Potency is 14.1 µM (active).
Consider `O=C1c2ccccc2C(=O)C1(O)O`, for which the results for the Potency in [2], in [4] and in experiment [5] were > 92 µM (inactive), 31.6 µM (active) and 50.1 µM (active), respectively. Moreover, the Potency result in experiment [3], in experiment [6], in experiment [7], in [8], in [9] and in experiment [10] was “inactive” each time. Besides, the Potency result in experiment [11], in experiment [12], in experiment [13], in experiment [14] and in experiment [16] was “inactive” in each case. Further, the max response was -5.61% in experiment [17] and 29.7% (inactive) in [18]. In experiment [19], the activation was -0.0089% (inactive).
`CN(C)c1ccc(C(=N)c2ccc(N(C)C)cc2)cc1`: the Potency in experiment [2] was 57 µM (active); in [12], 39.8 µM (active); in experiment [14] it was 39.8 µM (active); in experiment [20], 25.1 µM (active); in [15], 39.8 µM (active). Besides, in experiment [19], the activation is 13.1% (inactive).
On to `O=[N+]([O-])c1cc(N(CCO)CCO)ccc1NCCO`, for which the Potency entry in [4], in [6], in experiment [9], in [10], in [11] and in experiment [12] was “inactive” throughout. Besides, the Potency entry in experiment [13], in experiment [14], in [20], in [15] and in [16] was “inactive” each time. The max response is 5.15% and -22.9% in experiment [17]; 0.262% (inactive) and 0.951% (inactive) in [18]. Besides, the activation in experiment [19] is -2.68% (inactive) and -1.58% (inactive).
As to `O=Nc1ccc(Nc2ccccc2)cc1`, the Potency in experiment [2] was > 92 µM (inactive). The Potency entry in [3] was “inactive”.
In the case of `Cc1cc(-c2ccc(N=Nc3cc(S(=O)(=O)O)c4ccccc4c3N)c(C)c2)ccc1N=Nc1cc(S(=O)(=O)O)c2ccccc2c1N`, the Potency entry in experiment [4], in experiment [5], in [20] and in experiment [16] was “inactive” in each case. For the same compound, the max response is -6.21% in experiment [17] and 0.921% (inactive) in experiment [18]. In experiment [19], the activation was 0.307% (inactive).
